Assay outcomes from PubChem.
ABCB6 inh MLPCN – blocks the human ABCB6 transporter; fluorescence ratio to DMSO, % at 10 µM; Q9NP58; K562-ABCB6 porphyrin accumulation, flow cytometry, 1 h; hits give low values; actives 0.19% (n = 360,000);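 active = fluorescence ratio to DMSO below 75%, the collection mean minus 3 SD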;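 also: signal is porphyrin accumulated inside mitochondria; lower ratio means ABCB6 inhibition with less porphyrin fluorescence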
VLA-4 inh – inhibition in a human VLA-4 binding assay; actives 0.2% (n = 330,000); P13612; inhibition, % (about 7 µM as worked out from the volumes in the protocol); VLA-4 expressing cells, ligand binding flow cytometry; in the data active = inhibition above about 50%
Exocytosis inh – lytic granule exocytosis inhibition | TALL-104 LAMP-1 surface exposure, flow cytometry; cells stimulated with thapsigargin and PMA | inhibition, % at 10 µM | actives 0.66% (n = 360,000) | AID 651702;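 active = inhibition above about 55%, limit read from the data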
CaV13 ICDI inh – Disruptors of the CACNA1D IQ motif to Ca2+-dependent inactivation inhibitor domain association, primary screening, Förster resonance energy transfer in intact living …; HEK cells, CFP/YFP FRET ICDI-IQ, plate reader, 10 min; percent FRET-ratio fall versus neutral wells; inhibition, % at 12.3 µM; actives 0.098% (n = 340,000);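 active = mean replicate inhibition of at least 30% and at least 1% of replicates passing that level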
Exocytosis CP01 – blocks lytic granule exocytosis; shares compounds with Exocytosis inh; TALL-104 cells, LAMP-1 externalization, flow cytometry; stimulated with PMA plus thapsigargin; inhibition, % at 10 µM; actives 11% (n = 1,500); in the data active = inhibition above about 60%
A number is an active result. An excerpt weighted towards active compounds, which were near 1.1% of everything screened.

How did COc1ccc(CC(=O)Nc2cccc(C(C)=O)c2)cc1S(=O)(=O)N1CCOCC1 do in these assays?
ABCB6 inh MLPCN: inactive; VLA-4 inh: inactive; Exocytosis inh: 100; CaV13 ICDI inh: inactive; Exocytosis CP01: inactive

Results for c1ccc(OCCNc2ccn3nc(-c4ccccc4)cc3n2)cc1 ?
ABCB6 inh MLPCN: inactive; Exocytosis inh: inactive; CaV13 ICDI inh: inactive

What do the screens show for `CCCC(=O)NC1CCCc2c1cnn2-c1ccc(C)c(C)c1` (stereo not given)?
ABCB6 inh MLPCN: inactive; VLA-4 inh: inactive; Exocytosis inh: inactive; CaV13 ICDI inh: inactive

What do the screens show for `C[C@H](c1ccccc1)N1C[C@@H](COCc2ccccc2)Oc2cc(N3CC[C@H](N(C)C)C3)ccc2S1(=O)=O`?
ABCB6 inh MLPCN: inactive; Exocytosis inh: inactive; CaV13 ICDI inh: inactive

How did O=C(NCc1ccc2c(c1)OCO2)C12CN(Cc3ccccc3)CC1C(c1cccc([N+](=O)[O-])c1)=NO2 (stereo not given) do in these assays?
ABCB6 inh MLPCN: inactive; VLA-4 inh: inactive; Exocytosis inh: 100; CaV13 ICDI inh: inactive; Exocytosis CP01: inactive

Results for CCOC(=O)C1Nc2c(cc(C(F)(F)F)cc2[N+](=O)[O-])C2c3ccccc3CC12 (stereo not given) ?
ABCB6 inh MLPCN: inactive; VLA-4 inh: inactive; Exocytosis inh: 76; CaV13 ICDI inh: inactive; Exocytosis CP01: inactive

What do the screens show for `Cc1cc2oc(=O)cc(CN(C)Cc3ccccc3Cl)c2cc1C`?
ABCB6 inh MLPCN: inactive; VLA-4 inh: inactive; Exocytosis inh: 96; CaV13 ICDI inh: inactive; Exocytosis CP01: inactive

How did O=C(CNC(=O)c1cccs1)N/N=C/c1cccc(Cl)c1 do in these assays?
ABCB6 inh MLPCN: inactive; VLA-4 inh: inactive; Exocytosis inh: inactive; CaV13 ICDI inh: inactive

How did Cc1cc(NCc2ccccn2)n2ncc(-c3ccc(Cl)cc3)c2n1 do in these assays?
ABCB6 inh MLPCN: inactive; VLA-4 inh: inactive; Exocytosis inh: 82; CaV13 ICDI inh: inactive; Exocytosis CP01: inactive

How did O=C1CCC2CCCCC2(O)O1 (stereo not given) do in these assays?
ABCB6 inh MLPCN: inactive; VLA-4 inh: inactive; Exocytosis inh: 64; CaV13 ICDI inh: inactive; Exocytosis CP01: inactive

Results for CC(C)(C)c1ccc(S(=O)(=O)NC(=O)C2(C)CCN2C(=O)Cc2cc(F)ccc2F)cc1 (stereo not given) ?
ABCB6 inh MLPCN: inactive; Exocytosis inh: inactive; CaV13 ICDI inh: inactive

What do the screens show for `COc1cccc(-c2nc(NC(C)(C)C)c3ccccc3n2)c1O`?
ABCB6 inh MLPCN: inactive; VLA-4 inh: inactive; Exocytosis inh: 56; CaV13 ICDI inh: inactive; Exocytosis CP01: inactive

How did Cc1cc(Br)cn2c(Cc3ccsc3)c(C3CCCCC3)nc12 do in these assays?
ABCB6 inh MLPCN: inactive; Exocytosis inh: inactive

Results for COC(=O)[C@]12C[C@H](CC(=O)N3CCN(C(=O)c4ccco4)CC3)C(=O)N(Cc3ccccc3)C1=C[C@H](C(C)C)O[C@@H]2C1CC1 ?
CaV13 ICDI inh: inactive

Results for Cc1cc(C(=O)NC(C)Cc2ccccc2)cc(C)c1[N+](=O)[O-] (stereo not given) ?
ABCB6 inh MLPCN: inactive; VLA-4 inh: inactive; Exocytosis inh: inactive; CaV13 ICDI inh: inactive

Results for CC(C)[C@H](N)C(=O)N[C@H](C(=O)N1CCC2CCN(Cc3ccccc3)CC21)C(C)C (stereo not given in full) ?
CaV13 ICDI inh: inactive

Results for CSc1nc(C(C)C)ccc1CNC(=O)CC(C)c1ccccc1 (stereo not given) ?
ABCB6 inh MLPCN: inactive; VLA-4 inh: inactive; Exocytosis inh: 63; CaV13 ICDI inh: inactive; Exocytosis CP01: inactive

How did C=CCN(C(=O)CCc1ccccc1OC)c1nc(-c2ccc(S(C)(=O)=O)cc2)cs1 do in these assays?
ABCB6 inh MLPCN: inactive; VLA-4 inh: inactive; Exocytosis inh: 82.6; CaV13 ICDI inh: inactive; Exocytosis CP01: inactive

What do the screens show for `Cc1cccc(S(=O)(=O)Nc2ccc(-c3nc4ccc(C)cc4s3)cc2)c1`?
ABCB6 inh MLPCN: inactive; VLA-4 inh: inactive; Exocytosis inh: 75; CaV13 ICDI inh: inactive; Exocytosis CP01: inactive

What do the screens show for `O=C(NCc1cccs1)C1CCCN1C(=O)Nc1ccc(Cl)cc1` (stereo not given)?
VLA-4 inh: inactive

Results for O=S(=O)(c1ccc(C(F)(F)F)cc1)N1CCN(CCc2ccccc2)CC1 ?
ABCB6 inh MLPCN: inactive; VLA-4 inh: inactive; Exocytosis inh: inactive; CaV13 ICDI inh: inactive

How did COc1ccccc1N(CC(=O)Nc1cccc(C(F)(F)F)c1)S(C)(=O)=O do in these assays?
ABCB6 inh MLPCN: inactive; VLA-4 inh: inactive; Exocytosis inh: 80.1; CaV13 ICDI inh: inactive; Exocytosis CP01: inactive
